M1 PAM = human CHRM1 positive allosteric modulation | P11229 | CHO-K1 hM1, Fluo-8 calcium fluorescence, ACh EC20; 0% = ACh EC20, 100% = maximal ACh | activation, % at 3 µM | 360,000 tested, 0.088% active | AID 588819; in the data active = activation above about 19%, passing the limit was not always enough
Target sequence (P11229 whole entry, looked up): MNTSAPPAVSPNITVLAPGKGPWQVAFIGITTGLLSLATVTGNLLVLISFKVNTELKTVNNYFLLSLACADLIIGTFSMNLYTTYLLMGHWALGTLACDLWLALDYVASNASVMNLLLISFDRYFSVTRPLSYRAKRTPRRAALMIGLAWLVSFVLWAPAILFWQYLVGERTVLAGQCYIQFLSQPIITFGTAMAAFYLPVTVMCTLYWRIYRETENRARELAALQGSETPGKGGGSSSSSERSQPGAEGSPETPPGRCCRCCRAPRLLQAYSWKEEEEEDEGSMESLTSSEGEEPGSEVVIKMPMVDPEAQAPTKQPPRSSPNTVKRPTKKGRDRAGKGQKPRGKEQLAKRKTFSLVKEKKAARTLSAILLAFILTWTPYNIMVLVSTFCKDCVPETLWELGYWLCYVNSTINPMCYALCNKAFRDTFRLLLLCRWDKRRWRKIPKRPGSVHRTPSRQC
M1 ag parental = M1 agonist counterscreen hit in parental CHO-K1 cells. Fluo-8 calcium fluorescence; scaled to maximal ATP response, vehicle zero. activation, % at 3 µM. 360,000 tested, 0.48% active. AID 602248; in the data active = activation above about 15%;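 note: untransfected CHO-K1 host cells lacking M1 receptor as counterscreen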
M1 PAM parental = M1 PAM counterscreen hit in parental CHO-K1 cells | 360,000 tested, 0.02% active | activation, % at 3 µM | ATP EC20, Fluo-8 calcium fluorescence; 0% at ATP EC20, 100% at ATP max;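 active = activation above the run cutoff, the mean activation of all test compounds plus 3 SD, cut at about 40% in these data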;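 note: peak over basal fluorescence ratio in a 140 s read after ATP addition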
CHRM1 antagonist = human CHRM1 antagonism; P11229; CHO-K1 hM1, Fluo-8 calcium fluorescence, ACh EC80 antagonist; inhibition, % at 3 µM; 360,000 tested, 1.3% active; AID 588852;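 active = percent inhibition above its own plate's cutoff, namely the mean of that plate's compound wells plus 3 SD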;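 note: peak over basal fluorescence ratio during 140 s after agonist addition; 0% = ACh EC80 plus DMSO and 100% = DMSO alone without agonist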
CHO-K1 Ca antag = counter-screen for M1 antagonists: effect in parental CHO-K1 cells. ATP-induced calcium, Fluo-8 fluorescence. inhibition, % at 3 µM. 360,000 tested, 0.6% active;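 active = inhibition above a per-plate cutoff, the plate's mean sample inhibition plus 3 SD, cut at about 24% in these data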;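 note: 0% = DMSO plus EC80 ATP and 100% = DMSO alone without ATP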
M1 ag = activates human CHRM1 receptor; P11229; CHO-K1 hM1, Fluo-8 calcium fluorescence, agonist mode; 0% DMSO, 100% acetylcholine EC100; activation, % at 3 µM; 360,000 tested, 0.33% active; AID 588814;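 active = activation above the run's mean compound activation plus 3 SD, cut at about 16% in these data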;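 note: peak over basal fluorescence ratio within a 140 s kinetic read after compound addition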
The depositor's hits bear a star; x = no result given. This is a sample that favours compounds with a hit; in the whole collection about 2.3% have one here.

SMILES	M1 PAM	M1 ag parental	M1 PAM parental	CHRM1 antagonist	CHO-K1 Ca antag	M1 ag
O=C(CN1CCCCC1)NN(Cc1ccccc1)c1ccccc1	-34	1	10	61*	0	-13
CC1=C(C#N)C(C(F)(F)F)(C(F)(F)F)N=C(c2ccco2)N1	-12	16*	13	14	-1	5
CCN(c1ccc(NC(=O)CSc2ccc3c(c2)OCCO3)cc1)C(C)C	-31	1	5	81*	16	-7
O=C(C1CCN(c2nnc(N3CCCC3=O)s2)CC1)N1CCN(c2cccc(C(F)(F)F)c2)CC1	-24	7	0	77*	3	-2
Cc1nnc(NC(=O)c2ccco2)s1	9	0	-13	-8	26*	1
CN(C)CCNc1nc(-c2ccccc2F)c2sccc2n1	-30	1	9	70*	0	-8
COc1ccc(C(CNC(=O)COc2ccccc2C)N2CCCCC2)cc1 (stereo not drawn)	5	0	0	2	-8	-7
Cc1ccc(-n2nnnc2Sc2ccc(S(=O)(=O)NCCN(C)C)cc2[N+](=O)[O-])cc1	-27	1	-5	86*	8	-7
CN(C)CCOc1ccccc1-c1ccccc1	-21	0	4	45*	2	-6
COCCn1nnnc1C(c1cccc(OC)c1OC)N1CCN(C(=O)c2ccco2)CC1 (stereo not drawn)	7	0	4	-2	-11	-2
COc1ccc(CNC[C@@H](CCCCN(C)Cc2ccc(OC)cc2)N2C[C@H](c3ccccc3)N(CCc3ccc(Cl)c(Cl)c3)C(=O)C2=O)cc1	-5	30*	4	7	-3	21*
Cc1cc2nc3c(nc2cc1C)C(O)=C3O	25	1	4	-7	-5	-2
CCN(CC)CCOC(=O)CCc1cccc2ccccc12	-13	1	16	11	-11	-3
COc1ccccc1S(=O)(=O)N(C)C[C@@H]1OCc2cnnn2CCCC(=O)N([C@H](C)CO)C[C@H]1C	-10	0	-12	19	7	-11
CCc1cc(C(=O)NCC(c2ccco2)N2CCCCC2)sc1C (stereo not drawn)	-19	-1	-16	29*	1	-9
C[C@@H]1C(=O)O[C@H]2[C@H](O)[C@@]34[C@H]5C[C@@H](C(C)(C)C)[C@]36[C@@H](OC(=O)[C@@H]6O)O[C@@]4(C(=O)O5)[C@@]12O	7	1	4	-12	-6	-4
Cc1ccc(C)c(S(=O)(=O)N(C)C2(C)CCS(=O)(=O)C2)c1 (stereo not drawn)	9	1	2	-4	-10	-2
CNC(=O)c1ccc(NC(=O)c2ccccc2OCc2c(C)noc2C)cc1	10	2	26	-17	-1	0
COc1cccc(CN2CCN(Cc3cc(OC)c(OC)c(OC)c3)CC2)c1OC	10	1	11	-14	-8	-4
Cc1ccc(S(=O)(=O)N2CCCCC2C(=O)N(C)c2ccccc2)cc1 (stereo not drawn)	2	0	13	-10	-4	-8
OCCN1CCN(CC/C=C2/c3ccccc3Sc3ccc(C(F)(F)F)cc32)CC1	-24	3	17	36	-5	-5
CCc1ccc(-n2cc(-c3ccc(F)cc3)[n+]3c2SCCC3)cc1	-32	1	19	52*	0	-13
Nc1ccc(OCc2ccccc2)cc1	1	0	15	-2	-1	-7
CC1=CC(=O)C=C(C)C1=NOS(=O)(=O)c1ccccc1	4	11	20	18*	-3	11
COc1ccc(CCNC(=O)/C(C#N)=C2\N=C(NC(=O)c3ccco3)c3ccccc32)cc1	5	1	14	-11	-7	1
SMILES	M1 PAM	M1 ag parental	M1 PAM parental	CHRM1 antagonist	CHO-K1 Ca antag	M1 ag
Cc1ccc(NC(=S)Nc2ccc(Cl)c(Cl)c2)c(OC(F)F)c1	-14	10	-6	26	26*	-4
CCN1CCCC1CNC(=O)c1cc2cc(F)ccc2[nH]1 (stereo not drawn)	3	0	-9	-7	-2	-10
O=C(CCC(=O)N(CC(=O)NC1CCCC1)C1CCCCC1)Nc1ccccn1	4	0	-14	3	27*	-6
Cc1ccc(NC(=O)Nc2ccc3c(c2)N(C)C(=O)CS3)cc1C	-23	13	-6	32*	35*	0
CS(=O)(=O)N(Cc1ccccc1)c1ccc(C(=O)N2CCc3ccccc3C2)cc1	5	2	9	-7	-15	0
CCOC(=O)N1CCC(NC(=O)C2CCCN(Cc3nc(-c4cccc(Cl)c4)oc3C)C2)CC1 (stereo not drawn)	-21	10	0	37*	30*	-4
COc1ccc(NC(=O)CCC2CCCCC2)cc1S(=O)(=O)N1CCCCC1	-12	7	11	24	4	-5
COc1ccc(NC(=S)N2CCN(C(c3ccccc3)c3ccccc3)CC2)cc1OC	-25	0	2	38*	5	-8
Fc1ccc(Nc2nnc(C(F)(F)F)s2)cc1Cl	-15	15	-22	37*	41*	0
O=C1CN(C(=O)COc2ccc(F)cc2Br)c2ccccc2N1	3	1	1	-9	-12	-4
CC(C)c1c(C(=O)N/N=C/c2cccs2)nnn1-c1nonc1N	-6	33*	-10	9	3	34*
O=C(NNC(=O)c1sccc1-n1cccc1)Nc1ccc(F)cc1	4	0	-16	-3	6	-3
CC(C)(C)OC(=O)NCCc1onc(-c2ccccc2F)c1C(=O)O	4	0	5	-11	-6	-4
CCc1nc2ccc(C(=O)NCCOc3ccc(OC)cc3)cn2c1N(CCC(C)C)CCN(C)C	-8	3	31	11	-12	34*
NNC(=O)CS(=O)(=O)CS(=O)(=O)CC(=O)NN	2	-1	-20	-2	72*	-1
CCOC(=O)c1ccc[n+](CC(=O)c2ccc(NC(=O)c3ccccc3)cc2)c1	6	0	18	-10	-15	-10
Cc1ccc(C(=O)N2CCCC2)cc1S(=O)(=O)Nc1cccc(C)c1C	-2	1	6	1	-19	-6
C=CCS/C(N)=N\N=C\c1cc(Br)cc([N+](=O)[O-])c1O	-5	1	-15	-9	-6	0
O=C(Nc1nnc([C@@H]2C[C@H](O)[C@@H](CO)O2)s1)c1cccc(Oc2ccccc2)c1	8	0	-3	-11	-3	-1
Cc1cc(C(=O)CSc2nc3ccccc3[nH]2)c(C)n1Cc1ccco1	-18	15	-1	40*	27*	1
CC(C)(C)OC(=O)NCCCCCc1nnc(SCC(=O)Nc2cccc(Cl)c2)o1	-13	10	18	36*	10	4
Cc1nc2ccc(Cl)cc2nc1C	5	2	10	-3	-12	-4
CN(CCc1ccccc1)C1CCCN(C(=O)Cn2cccn2)C1 (stereo not drawn)	-9	1	9	5	-17	-14
Cc1cccc(C)c1-n1nnnc1C1c2ccccc2C(=O)N1CCc1ccc(O)cc1 (stereo not drawn)	x	5	11	x	-7	x
